# Results filed as inconclusive are left out. Active and inactive are the calls of the source. Rule for the calls: active = hit-call score of the fitted dose curve at least 0.9, where 1 is the maximum; inconclusive = response in the unintended direction; inactive = score below 0.9.
# What was measured:
# [1] = molecular target: rat CYP2C12, Cyp2c12 (gene 25011) (UniProt P11510); test: NVS_ADME_rCYP2C12: NovaScreen (NVS) CYP450-related Enzyme Activity (ADME) Assay for rat CYP2C12 (AID 2283119)
# Summary of the method: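 Fluorescent-substrate turnover by recombinant rat CYP2C12, measured at 0.5 h, normalized to acetonitrile vehicle. Chemicals screened first at a single 10 uM concentration in duplicate, with concentration series for actives.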
# [2] = molecular target: human Acetylcholinesterase (AChE), ACHE (gene 43) (UniProt P22303); test: NVS_ENZ_hAChE: NovaScreen (NVS) Enzymatic Assay for human Acetylcholinesterase (AChE) (AID 2283129)
# Summary of the method: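 Actives from a duplicate single-point screen (25 uM) were followed up in concentration series. Enzyme activity read by absorbance (colorimetric) 0.33 hour after dosing, cell-free, normalized to DMSO, with loss of signal scored.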
# [3] = molecular target: rat CYP1A2, Cyp1a2 (gene 24297) (UniProt P04799); test: NVS_ADME_rCYP1A2: NovaScreen (NVS) CYP450-related Enzyme Activity (ADME) Assay for rat CYP1A2 (AID 2283115)
# Summary of the method: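 Primary testing ran in duplicate at 10 uM, with actives re-tested across concentration series. Fluorescence intensity from substrate turnover by recombinant protein, measured 1 hour post-dosing, with signal loss scored against acetonitrile vehicle.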
# [4] = molecular target: rat CYP2A2, Cyp2a2 (gene 24895) (UniProt P15149); test: NVS_ADME_rCYP2A2: NovaScreen (NVS) CYP450-related Enzyme Activity (ADME) Assay for rat CYP2A2 (AID 2283116)
# Summary of the method: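 Compounds first tested in duplicate at 10 uM, then in singleton concentration series up to 20 uM when over threshold. Activity of the recombinant enzyme read by fluorescence at 0.2 h, normalised to acetonitrile vehicle.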
# rat CYP2B1, gene 24300 = test: NVS_ADME_rCYP2B1: NovaScreen (NVS) CYP450-related Enzyme Activity (ADME) Assay for rat CYP2B1 (AID 2283117)
# Summary of the method: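 Cell-free fluorescence enzyme assay, recombinant rat CYP2B1, 0.75 h after dosing. Single-concentration duplicates at 10 uM preceded concentration series (max 20 uM) for actives; acetonitrile as negative-control baseline.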
# [5] = molecular target: rat CYP2C11, Cyp2c11 (gene 29277) (UniProt P08683); test: NVS_ADME_rCYP2C11: NovaScreen (NVS) CYP450-related Enzyme Activity (ADME) Assay for rat CYP2C11 (AID 2283118)
# Summary of the method: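 Screened first at 10 uM in duplicate, hits followed by concentration-response. Recombinant rat enzyme activity monitored by fluorescence 0.33 h post-dosing, normalised to acetonitrile negative control.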
# rat CYP2C6, gene 293989 = test: NVS_ADME_rCYP2C6: NovaScreen (NVS) CYP450-related Enzyme Activity (ADME) Assay for rat CYP2C6 (AID 2283120)
# Summary of the method: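 Compounds first tested in duplicate at 10 uM, hits (e.g. 30% inhibition) re-run in singleton dose series to a 20 uM top concentration. Enzyme activity of recombinant rat CYP2C6 measured via fluorescent substrate turnover after 1 h; acetonitrile baseline.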
# [6] = molecular target: rat CYP2C13, Cyp2c13 (gene 171521) (UniProt P20814); test: NVS_ADME_rCYP2C13: NovaScreen (NVS) CYP450-related Enzyme Activity (ADME) Assay for rat CYP2C13 (AID 2283121)
# Summary of the method: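 Inhibition is read as decreased fluorescent product formation, referenced to acetonitrile vehicle. Cell-free recombinant rat Cyp2c13 reaction ran 0.75 hour; compounds first at 10 uM in duplicate, then concentration series for actives.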
# [7] = molecular target: rat CYP2D1, Cyp2d1 (gene 266684) (UniProt P10633); test: NVS_ADME_rCYP2D1: NovaScreen (NVS) CYP450-related Enzyme Activity (ADME) Assay for rat CYP2D1 (AID 2283122)
# Summary of the method: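 Rat CYP2D1 enzyme activity measured by fluorescence intensity in a cell-free format, 0.75 h post-dosing, acetonitrile as negative control. Screening at 10 uM in duplicate, with actives followed in concentration series up to 20 uM.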
# [8] = molecular target: rat CYP2D2, Cyp2d26 (gene 25053) (UniProt P10634); test: NVS_ADME_rCYP2D2: NovaScreen (NVS) CYP450-related Enzyme Activity (ADME) Assay for rat CYP2D2 (AID 2283124)
# Summary of the method: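 Single-concentration duplicate testing at 10 uM, followed by concentration-response (top 20 uM) for chemicals passing threshold. Enzyme activity of the recombinant rat isoform measured by fluorescence after 0.75 h, acetonitrile as baseline.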
# rat CYP3A1, gene 25642 = test: NVS_ADME_rCYP3A1: NovaScreen (NVS) CYP450-related Enzyme Activity (ADME) Assay for rat CYP3A1 (AID 2283126)
# Summary of the method: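 Compounds went first at 10 uM duplicate, then to series with 20 uM maximum. Fluorescence from substrate turnover by the recombinant enzyme was measured 0.5 h post-dosing, inhibition scored against acetonitrile vehicle.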
# [9] = molecular target: rat CYP3A2, Cyp3a2 (gene 266682) (UniProt P05183); test: NVS_ADME_rCYP3A2: NovaScreen (NVS) CYP450-related Enzyme Activity (ADME) Assay for rat CYP3A2 (AID 2283128)
# Summary of the method: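 Fluorescence readout of extracted rat CYP3A2 activity 0.5 h post-dose, acetonitrile as negative control. Single-point testing in duplicate at 10 uM, followed by concentration series to a 20 uM maximum for actives.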
# [10] = molecular target: human AMP-activated Protein Kinase, alpha 1 (AMPKa1), PRKAA1 (gene 5562) (UniProt Q13131); test: NVS_ENZ_hAMPKa1: NovaScreen (NVS) Enzymatic Assay for human AMP-activated Protein Kinase, alpha 1 (AMPKa1) (AID 2283130)
# Summary of the method: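 Compounds were screened in duplicate at 25 uM, and those reaching ~30% inhibition were titrated up to 50 uM. The enzyme was recombinant human AMPKα1, and kinase turnover was read by fluorescence/mobility shift 1 h post-dosing as loss of signal versus DMSO.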
# Chain of rat CYP1A2, Cyp1a2 (gene 24297) (P04799 whole entry, looked up): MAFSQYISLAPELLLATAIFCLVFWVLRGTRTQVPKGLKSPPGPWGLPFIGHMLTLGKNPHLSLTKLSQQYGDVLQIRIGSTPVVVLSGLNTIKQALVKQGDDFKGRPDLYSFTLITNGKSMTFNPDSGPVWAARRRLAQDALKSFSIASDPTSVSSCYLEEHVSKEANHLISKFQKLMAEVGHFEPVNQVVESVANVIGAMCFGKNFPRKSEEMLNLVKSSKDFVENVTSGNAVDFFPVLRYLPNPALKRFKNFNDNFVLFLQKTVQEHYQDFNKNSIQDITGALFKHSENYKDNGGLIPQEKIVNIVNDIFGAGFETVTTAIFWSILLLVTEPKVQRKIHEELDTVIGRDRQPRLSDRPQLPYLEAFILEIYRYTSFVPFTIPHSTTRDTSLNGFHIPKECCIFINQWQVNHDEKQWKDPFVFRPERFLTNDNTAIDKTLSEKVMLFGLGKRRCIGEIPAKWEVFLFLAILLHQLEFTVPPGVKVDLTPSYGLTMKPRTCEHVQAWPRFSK
# Chain of rat CYP2C13, Cyp2c13 (gene 171521) (P20814 whole entry, looked up): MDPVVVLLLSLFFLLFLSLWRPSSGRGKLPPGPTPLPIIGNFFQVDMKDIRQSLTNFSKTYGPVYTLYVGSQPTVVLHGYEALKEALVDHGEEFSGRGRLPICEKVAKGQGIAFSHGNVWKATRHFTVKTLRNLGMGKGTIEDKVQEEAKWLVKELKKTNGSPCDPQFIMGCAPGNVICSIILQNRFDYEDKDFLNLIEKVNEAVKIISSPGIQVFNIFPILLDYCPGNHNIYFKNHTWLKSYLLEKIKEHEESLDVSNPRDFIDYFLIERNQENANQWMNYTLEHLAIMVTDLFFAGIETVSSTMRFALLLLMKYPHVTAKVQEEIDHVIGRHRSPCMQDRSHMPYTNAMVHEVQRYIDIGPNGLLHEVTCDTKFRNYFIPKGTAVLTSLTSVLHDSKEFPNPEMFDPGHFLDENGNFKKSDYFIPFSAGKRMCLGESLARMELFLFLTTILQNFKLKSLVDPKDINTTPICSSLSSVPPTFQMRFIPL
# Chain of rat CYP2C12, Cyp2c12 (gene 25011) (P11510 whole entry, looked up): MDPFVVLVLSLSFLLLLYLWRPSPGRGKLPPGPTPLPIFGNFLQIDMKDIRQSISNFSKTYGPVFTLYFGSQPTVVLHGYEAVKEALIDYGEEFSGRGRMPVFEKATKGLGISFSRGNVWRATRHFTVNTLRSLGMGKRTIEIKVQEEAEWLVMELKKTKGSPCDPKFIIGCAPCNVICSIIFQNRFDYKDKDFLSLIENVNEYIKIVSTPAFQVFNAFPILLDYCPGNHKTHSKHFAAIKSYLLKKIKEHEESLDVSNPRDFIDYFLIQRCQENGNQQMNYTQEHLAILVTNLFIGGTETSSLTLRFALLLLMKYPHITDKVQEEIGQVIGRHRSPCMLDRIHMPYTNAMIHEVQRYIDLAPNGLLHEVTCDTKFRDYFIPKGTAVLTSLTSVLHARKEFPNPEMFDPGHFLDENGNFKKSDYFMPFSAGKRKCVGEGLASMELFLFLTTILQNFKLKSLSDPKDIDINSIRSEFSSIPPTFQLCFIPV
# Chain of rat CYP2A2, Cyp2a2 (gene 24895) (P15149 whole entry, looked up): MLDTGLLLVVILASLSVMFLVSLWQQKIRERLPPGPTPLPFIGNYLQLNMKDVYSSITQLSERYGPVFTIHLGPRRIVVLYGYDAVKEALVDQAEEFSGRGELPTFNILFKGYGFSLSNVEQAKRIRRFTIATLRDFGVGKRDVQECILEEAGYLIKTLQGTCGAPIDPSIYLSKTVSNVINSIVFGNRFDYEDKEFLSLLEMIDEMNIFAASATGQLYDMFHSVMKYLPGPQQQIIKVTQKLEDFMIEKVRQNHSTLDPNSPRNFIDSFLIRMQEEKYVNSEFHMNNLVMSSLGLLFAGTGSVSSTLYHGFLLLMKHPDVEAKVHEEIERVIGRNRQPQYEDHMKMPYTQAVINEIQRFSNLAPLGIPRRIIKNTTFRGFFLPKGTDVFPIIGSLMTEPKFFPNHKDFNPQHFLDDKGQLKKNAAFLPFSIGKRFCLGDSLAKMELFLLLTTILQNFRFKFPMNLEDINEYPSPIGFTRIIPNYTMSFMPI
# Chain of rat CYP2D2, Cyp2d26 (gene 25053) (P10634 whole entry, looked up, canonical isoform): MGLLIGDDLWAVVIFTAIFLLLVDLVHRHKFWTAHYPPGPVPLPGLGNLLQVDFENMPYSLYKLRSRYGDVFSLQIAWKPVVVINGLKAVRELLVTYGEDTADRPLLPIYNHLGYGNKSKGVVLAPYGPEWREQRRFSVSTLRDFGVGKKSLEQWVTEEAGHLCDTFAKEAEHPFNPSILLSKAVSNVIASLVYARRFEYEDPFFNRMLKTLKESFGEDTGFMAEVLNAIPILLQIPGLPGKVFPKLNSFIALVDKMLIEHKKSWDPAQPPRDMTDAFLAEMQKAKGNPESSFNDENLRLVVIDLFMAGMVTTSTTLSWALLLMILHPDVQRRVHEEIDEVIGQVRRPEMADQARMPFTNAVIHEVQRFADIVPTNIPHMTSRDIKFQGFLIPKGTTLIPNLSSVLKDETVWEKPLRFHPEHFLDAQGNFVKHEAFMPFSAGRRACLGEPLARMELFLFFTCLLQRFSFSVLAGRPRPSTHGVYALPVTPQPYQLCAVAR
# Chain of rat CYP3A2, Cyp3a2 (gene 266682) (P05183 whole entry, looked up): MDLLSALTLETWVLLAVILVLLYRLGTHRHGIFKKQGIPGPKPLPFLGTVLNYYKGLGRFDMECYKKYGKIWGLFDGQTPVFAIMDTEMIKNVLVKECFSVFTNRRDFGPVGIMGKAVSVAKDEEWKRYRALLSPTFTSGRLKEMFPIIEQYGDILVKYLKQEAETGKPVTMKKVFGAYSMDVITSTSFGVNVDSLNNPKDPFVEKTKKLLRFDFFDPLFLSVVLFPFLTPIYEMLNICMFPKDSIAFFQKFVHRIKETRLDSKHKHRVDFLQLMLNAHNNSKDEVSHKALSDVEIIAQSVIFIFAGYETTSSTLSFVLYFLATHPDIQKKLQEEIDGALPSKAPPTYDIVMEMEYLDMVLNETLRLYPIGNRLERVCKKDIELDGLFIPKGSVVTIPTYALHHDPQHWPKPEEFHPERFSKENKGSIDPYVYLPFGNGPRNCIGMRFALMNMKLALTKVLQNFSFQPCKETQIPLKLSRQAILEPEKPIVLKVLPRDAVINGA
# Chain of rat CYP2D1, Cyp2d1 (gene 266684) (P10633 whole entry, looked up): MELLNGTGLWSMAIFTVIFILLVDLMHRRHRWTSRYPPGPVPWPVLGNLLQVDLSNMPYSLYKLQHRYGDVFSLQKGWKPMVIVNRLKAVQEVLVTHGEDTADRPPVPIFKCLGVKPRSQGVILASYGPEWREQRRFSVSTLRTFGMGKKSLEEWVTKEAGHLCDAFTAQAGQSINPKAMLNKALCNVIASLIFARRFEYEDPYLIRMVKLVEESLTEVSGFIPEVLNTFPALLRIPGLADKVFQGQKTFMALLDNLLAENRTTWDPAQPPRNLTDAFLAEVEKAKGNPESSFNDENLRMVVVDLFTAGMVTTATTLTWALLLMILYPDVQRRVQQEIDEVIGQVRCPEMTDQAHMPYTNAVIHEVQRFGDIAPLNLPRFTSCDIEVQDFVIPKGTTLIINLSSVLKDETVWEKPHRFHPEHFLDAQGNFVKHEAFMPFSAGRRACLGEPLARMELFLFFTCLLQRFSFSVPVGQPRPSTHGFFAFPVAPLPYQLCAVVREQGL
# Chain of human Acetylcholinesterase (AChE), ACHE (gene 43) (P22303 whole entry, looked up): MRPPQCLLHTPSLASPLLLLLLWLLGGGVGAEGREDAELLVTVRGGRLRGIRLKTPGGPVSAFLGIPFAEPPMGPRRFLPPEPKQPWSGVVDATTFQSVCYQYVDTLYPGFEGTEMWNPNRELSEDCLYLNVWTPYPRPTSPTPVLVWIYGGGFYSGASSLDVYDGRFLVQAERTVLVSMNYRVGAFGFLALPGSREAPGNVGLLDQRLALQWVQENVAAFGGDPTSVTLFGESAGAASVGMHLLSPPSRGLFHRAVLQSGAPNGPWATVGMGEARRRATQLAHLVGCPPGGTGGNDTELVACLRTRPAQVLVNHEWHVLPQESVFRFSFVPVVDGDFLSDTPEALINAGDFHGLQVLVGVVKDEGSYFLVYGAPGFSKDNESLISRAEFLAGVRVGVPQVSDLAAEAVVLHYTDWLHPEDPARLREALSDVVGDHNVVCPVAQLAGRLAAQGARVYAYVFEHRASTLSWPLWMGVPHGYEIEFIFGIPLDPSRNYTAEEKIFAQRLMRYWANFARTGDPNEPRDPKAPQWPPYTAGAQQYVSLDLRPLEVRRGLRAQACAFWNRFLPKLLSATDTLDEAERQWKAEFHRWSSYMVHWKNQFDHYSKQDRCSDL
# Chain of rat CYP2C11, Cyp2c11 (gene 29277) (P08683 whole entry, looked up): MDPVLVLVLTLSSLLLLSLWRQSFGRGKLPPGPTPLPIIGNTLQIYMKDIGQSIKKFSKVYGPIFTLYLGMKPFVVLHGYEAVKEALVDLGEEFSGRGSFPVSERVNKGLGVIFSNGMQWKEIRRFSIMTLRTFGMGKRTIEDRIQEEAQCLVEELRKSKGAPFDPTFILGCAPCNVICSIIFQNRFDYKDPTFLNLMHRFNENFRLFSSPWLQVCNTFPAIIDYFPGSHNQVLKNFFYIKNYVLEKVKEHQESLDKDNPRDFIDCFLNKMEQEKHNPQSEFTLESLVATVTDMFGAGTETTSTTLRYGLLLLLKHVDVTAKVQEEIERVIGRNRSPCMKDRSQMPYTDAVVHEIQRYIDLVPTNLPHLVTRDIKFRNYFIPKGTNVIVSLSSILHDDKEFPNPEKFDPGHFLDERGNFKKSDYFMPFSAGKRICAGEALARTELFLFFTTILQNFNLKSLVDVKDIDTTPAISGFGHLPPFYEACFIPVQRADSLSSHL
compound,measurement,setting,value
O=C(NC(=O)c1c(F)cccc1F)Nc1ccc(OC(F)(F)C(F)OC(F)(F)F)c(Cl)c1 (stereo not given),outcome,[1],inactive
CNC(=O)Oc1ccccc1OC(C)C,outcome,[1],inactive
same,AC50,[2],25 µM (active)
CCCN(CCOc1c(Cl)cc(Cl)cc1Cl)C(=O)n1ccnc1,outcome,[3],inactive
same,AC50,[4],9.34 nM (active)
same,AC50,"rat CYP2B1, gene 24300",33.8 nM (active)
same,AC50,[5],76.6 nM (active)
same,AC50,[1],4.58 µM (active)
same,AC50,"rat CYP2C6, gene 293989",166 nM (active)
same,AC50,[6],0.191 µM (active)
same,AC50,[7],1.22 µM (active)
same,AC50,[8],0.159 µM (active)
same,AC50,"rat CYP3A1, gene 25642",0.549 µM (active)
same,AC50,[9],1.39 µM (active)
O=C(Nc1ccccc1)Nc1cnns1,outcome,[3],inactive
same,outcome,[1],inactive
same,outcome,[6],inactive
same,AC50,[7],8.7 µM (active)
same,AC50,[8],4.41 µM (active)
COP(=S)(OC)Oc1ccc([N+](=O)[O-])cc1,outcome,[3],inactive
same,AC50,[4],5690 nM (active)
same,AC50,[5],2770 nM (active)
same,AC50,[1],6.47 µM (active)
same,AC50,"rat CYP2C6, gene 293989",344 nM (active)
same,AC50,[6],6.55 µM (active)
same,AC50,"rat CYP3A1, gene 25642",6.49 µM (active)
same,AC50,[9],4.97 µM (active)
same,outcome,[2],inactive
CC[C@H](C)[C@H]1O[C@]2(C=C[C@@H]1C)C[C@@H]1C[C@@H](C/C=C(\C)[C@@H](O[C@H]3C[C@H](OC)[C@@H](O[C@H]4C[C@H](OC)[C@@H](O)[C@H](C)O4)[C@H](C)O3)[C@@H](C)/C=C/C=C3\CO[C@@H]4[C@H](O)C(C)=C[C@@H](C(=O)O1)[C@]34O)O2 (tested in a mixture with another compound),outcome,[4],inactive
same,outcome,"rat CYP2B1, gene 24300",inactive
same,AC50,[6],10 µM (active)
same,AC50,[8],2.23 µM (active)
same,AC50,"rat CYP3A1, gene 25642",8.86 µM (active)
same,AC50,[10],31.2 µM (active)
CCOCN(C(=O)CCl)c1c(C)cccc1CC,AC50,"rat CYP2C6, gene 293989",10000 nM (active)
